Inconclusive results are not listed. A call without a number means that no potency is given here. The source made the active and inactive calls. The call rests on the fitted dose curve; in most records, active means well fitted inhibition curve with a large enough effect in the polarisation, with a control signal flat (not every such curve was filed as active); inconclusive means small, poorly fitted or top-dose-only effect, or effect the other way, or a change in a side signal; inactive means no such curve, though single readings can be large or run the other way; the % refers to the polarisation.
Assay: Confirmation of Inhibitors Targeting the Menin-MLL Interaction in MLL Related Leukemias: Competition With Texas Red Labeled MLL-derived Mutant Peptide
Conditions: fluorescence polarization, Texas Red MLL peptide displacement; series mostly up to 94.6 µM
Text: qHTS Assay for Inhibitors Targeting the Menin-MLL Interaction in MLL Related Leukemias
NIH Chemical Genomics Center [NCGC]
NIH Molecular Libraries Probe Centers Network [MLPCN]
Assay Submitter (PI): Jolanta Grembecka, Tomasz Cierpicki, University of Virginia
Translocations of the MLL (Mixed Lineage Leukemia) gene are frequently found in human leukemias affecting both children and adults. Fusion of MLL to one of more than 60 genes results in generation of oncogenic proteins upregulating Hox genes, which are vital to blood cell development. Patients harboring fusion of the MLL gene suffer from aggressive leukemias and respond poorly to available therapies. All of the oncogenic fusion proteins have a preserved N-terminal fragment of MLL that has been identified to interact with menin. It has been recently discovered that association with menin is critical to the leukemogenic activity of the MLL fusion oncoproteins. Selective targeting of the menin-MLL interaction could provide an attractive therapeutic approach to develop novel drugs for MLL-related leukemias. Small molecules blocking the menin-MLL interaction should reverse the oncogenic potential of MLL fusion proteins.
We have developed and optimized a fluorescence polarization-based assay for the identification of Menin-MLL inhibitors. The assay was run employing two different MLL-derived peptides. The present assay uses a 12 amino acid peptide labeled with fluorescein at its N-terminus. This peptide consists of the menin high affinity binding motif from MLL and is potently bound by menin. Another peptide with a mutated sequence, labeled with Texas Red, was used in parallel as a less stringent screen for inhibitors.
The present assay was run to confirm the activity of hits from the primary screen using the peptide with a mutated sequence, labeled with Texas Red.
The Menin protein, the MLL-wild type (w.t.) derived peptide (N-terminal 12 amino acids), the MLL-derived peptide labeled with Texas Red and the MLL-w.t. peptide labeled with Fluorescein were kindly supplied by laboratory of Dr. Jolanta Grembecka, University of Virginia. All protein and peptide solutions were stored in single use aliquots at -80C. The Eu3+ Cyrptate-conjugated mouse monoclonal antibody anti-6 Histidine (Eu3+-AB) and the Streptavidin-XL665 conjugate (XL665) were purchased from Cisbio International (Bedford, MA). All antibody and XL665 conjugate solution stocks were stored in single use aliquots at -20C. The Buffer components for all assays were purchased from Sigma-Aldrich (St. Louis, MO) and Invitrogen (Carlsbad, CA).
1. FP reaction buffer: 50 mM Tris-HCl pH 7.5, 50 mM NaCl, 1mM DTT.
Before use, 0.05% BSA is added.
2. Menin protein, MLL-w.t. labeled with fluorescein, MLL-mutant peptide labeled with texas red.
Stored in singe use aliquots at -80C.
3. MLL-w.t. unlabeled peptide as positive control: 10 uM final in FP buffer.
1. Prepare Menin at 200 nM, MLL-w.t.-fluorescein at 25 nM, and MLL-mutant-texas red at 50 nM mixture in FP buffer.
2. Prepare Menin at 200 nM, MLL-w.t.-fluorescein at 25 nM, MLL-mutant-texas red at 50 nM, and 10 uM MLL-w.t. unlabeled mixture in FP buffer.
3. Prepare MLL-w.t.-fluorescein at 25 nM and MLL-mutant-texas red at 50 nM mixture in FP buffer.
3. Dispense 4 ul per well of reagent in step 1 in columns 2, 4 - 48 in a black 1536 well plate, dispense 4 ul per well of reagents from steps 2 and 3 in columns 1 and 3 respectively. Incubate plate at ambient for 15 minutes.
4. Transfer 23 nl per well of compound to plate and incubate at ambient for 1 hr.
5. Read fluorescence polarization for each label using the PerkinElmer Envision.
Envision protocol for fluorescein: FITC FP Dual Enh Mirror, Excitation filter 480, Emission filter (1) P-pol 535, Emission filter (2) S-pol 535
Envision protocol for texas red: FP Dual Enh Mirror, Excitation filter 555, Emission filter (1) P-pol 632, Emission filter (2) S-pol 632
For `Cn1ncc2c(N3CCCCC3)nc(NCCCO)nc21`, the Potency was “inactive”.
In the case of `COc1cc(SC)ccc1C(=O)Nc1cccc(C2OCCCO2)c1`, the Potency is reported as “inactive”.
In the case of `CCOc1ccccc1N(CC(=O)Nc1ccccc1C(=O)N1CCCC1)S(C)(=O)=O`, the Potency is reported as “inactive”.
For `CN1[C@H](CC(=O)c2ccccc2)CCC[C@H]1C[C@@H](O)c1ccccc1`, the Potency was “inactive”.
With `CC(=O)O[C@H]1CSC[C@H]1NC(=O)c1ccccc1` the Potency was “inactive”.
For `CN(C)CCCOc1ccc2c(c1)Sc1ccccc1CC2=O`, the Potency was 141 µM (active).
In the case of `Cc1ccc(C)n1-c1ccc(N(C)C)cc1`, the Potency is reported as “inactive”.
For `CCCN(CCC)CCCNC(=O)c1cc2c(=O)[nH]c3ccccc3c2s1`, the Potency was “inactive”.
In the case of `COCCNC(=O)C(OC(=O)c1nsc(Cl)c1Cl)C(C)C` (stereo not given), the Potency is reported as “inactive”.
In the case of `O=C1C(Cl)=C(NCCN2CCOCC2)C(=O)c2ncccc21`, the Potency is reported as “inactive”.
In the case of `CCOc1cc(CNCCc2ccc(S(N)(=O)=O)cc2)ccc1OCc1ccccc1`, the Potency is reported as 70.8 µM (active).
With `COc1ccc(CNC(=O)C(c2ccc(O)cc2)N(Cc2ccco2)C(=O)c2snc(C(N)=O)c2N)cc1` (stereo not given) the Potency was “inactive”.
For `c1ccc2c(c1)nc(N1CCOCC1)c1c3ccccc3[nH]c21`, the Potency was “inactive”.
With `O=C(NCC1CCCO1)c1ccc(OC2CCN(C(=O)C3CC3)CC2)cc1` (stereo not given) the Potency was “inactive”.
With `O=C(Nc1ccc2c(c1)OCO2)c1ccccc1` the Potency was “inactive”.
With `CC(=O)c1c(O)cc(O)cc1CC(=O)O` the Potency was “inactive”.
For `O=C(Nc1nnc(-c2ccccc2SCc2ccccc2)s1)Nc1ccccc1F`, the Potency was 22.4 µM (active).
In the case of `CCOC(=O)Cn1cnc2scc(-c3ccc(C)c(C)c3)c2c1=O`, the Potency is reported as “inactive”.
In the case of `Cc1nn(-c2ccccc2)c2nc(N)c(C(N)=O)cc12`, the Potency is reported as “inactive”.
With `COc1ccc(NC(=O)N2CC[C@@]3(CCCN(C(=O)c4csnn4)C3)C2)cc1` the Potency was “inactive”.
For `Cn1c(=O)[nH]c(=O)c2c1nc(Br)n2CCSc1nc2ccccc2o1`, the Potency was “inactive”.
With `COc1cc(O)c(C(=O)c2ccccc2)cc1O` the Potency was “inactive”.
With `CN(C)c1ccc(C2CC(=O)C=C(Nc3ccccc3N)C2)cc1` (stereo not given) the Potency was 63.2 µM (active).
For `COc1ccc(NC(=O)NC2(C(=O)N3CCOCC3)CCCCC2)cc1`, the Potency was “inactive”.
With `O=C(N1CCOCC1)N1CCN(S(=O)(=O)c2ccc(Cl)cc2)CC1` the Potency was “inactive”.
For `C=C(C)CNC(=S)Nc1cccc2cnccc12`, the Potency was “inactive”.
With `O=C(Nc1nccs1)C(Br)C(Br)c1ccccc1` (stereo not given) the Potency was “inactive”.
In the case of `O=S(=O)(NCCc1c[nH]c2ccccc12)c1ccccc1`, the Potency is reported as “inactive”.
In the case of `O=c1cc(O)c2ccccc2n1Cc1ccccc1F`, the Potency is reported as “inactive”.
In the case of `CCCCCC1CCC(C(=O)NCCN2CCOCC2)CC1` (stereo not given), the Potency is reported as “inactive”.
In the case of `O=C(Nc1cc(Br)ccc1O)c1cc(-c2ccccc2)on1`, the Potency is reported as 20 µM (active).
For `O=C(/C=C/c1ccccc1)Nc1nnc(SCC(=O)c2ccc3ccccc3c2)s1`, the Potency was 17.8 µM (active).
For `COC(=O)COc1ccc(C(C2C(=O)CC(C)(C)CC2=O)C2C(=O)CC(C)(C)CC2=O)cc1`, the Potency was “inactive”.
In the case of `COc1cc(OC)c2ccc(=O)oc2c1C(CCN1CCOCC1)c1ccc(N(C)C)cc1` (stereo not given), the Potency is reported as “inactive”.
In the case of `NC(=O)c1cc2ccccc2o/c1=N/NC(=O)c1cccc(F)c1`, the Potency is reported as “inactive”.
In the case of `O=C(CC(=O)c1ccccc1)Nc1cc(C(F)(F)F)ccc1Cl`, the Potency is reported as “inactive”.
In the case of `CCCC(=O)Nc1cccc(NC(=O)c2ccc([N+](=O)[O-])cc2Cl)c1`, the Potency is reported as “inactive”.
In the case of `CCOC(=O)Cn1c2ccccc2n2nc(CCC(=O)O)c(=O)nc12`, the Potency is reported as “inactive”.
With `CC(c1cc2ccccc2s1)N(O)C(N)=O` (stereo not given) the Potency was “inactive”.
In the case of `NC(=O)[C@@H]1CCCNc2c(I)cc([N+](=O)[O-])cc2C(=O)N[C@@H](CCCN=C(N)N)C(=O)N[C@@H](CCCN=C(N)N)C(=O)N1`, the Potency is reported as 141 µM (active).
Potency means the concentration at half of the fitted maximal effect.
